Assay [1] in a line: qHTS assay to identify small molecule antagonists of the glucocorticoid receptor (GR) signaling pathway - cell viability counter screen (AID 720693). Note: nearly all actives have a fitted effect of over 55% in size.
Assay [2] can be described thus: qHTS assay for identifying genotoxic compounds that show differential cytotoxicity against isogenic chicken DT40 cell lines with known DNA damage response pathways - wild type cell line (AID 743012). Note: nearly all actives have a fitted effect of over 60% in size. Note: potency is the fitted concentration of half-maximal effect. In a few lines: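 Viability of DNA repair-proficient chicken DT40 cells was assessed by CellTiter-Glo luminescence following 40 h compound exposure at 37 C/5% CO2.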

Assay [3] in a line: qHTS assay for identifying genotoxic compounds that show differential cytotoxicity against isogenic chicken DT40 cell lines with known DNA damage response pathways - Rev3 mutant cell line (AID 743014). Note: nearly all actives have a fitted effect of over 55% in size. Note: potency is the fitted concentration of half-maximal effect.
A short description of assay [4]: qHTS assay to identify small molecule antagonists of the androgen receptor (AR) signaling pathway - cell viability counter screen (AID 743033; note: nearly all actives have a fitted effect of over 45% in size).
A short description of assay [5]: qHTS assay to identify small molecule antagonists of the androgen receptor (AR) signaling pathway using the MDA cell line - cell viability counter screen (AID 743041; note: nearly all actives have a fitted effect of over 45% in size). In a few lines:
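In this qHTS counter assay, fluorescence intensity after CellTiter-Fluor addition indicated viability of MDA-kb2 AR-luc cells given compounds and R1881 for 16 h at 37C.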

Assay [6] in a line: qHTS assay to identify small molecule antagonists of the thyroid receptor (TR) signaling pathway - cell viability counter screen (AID 743064). Note: nearly all actives have a fitted effect of over 50% in size. Note: potency is the fitted concentration of half-maximal effect. The procedure, abridged:
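GH3.TRE-Luc cells, 4 h pre-plating; cpd + T3 1 nM final; 37 °C 23.5 h; CellTiter-Fluor 30 min; fluorescence read.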

Assay [7] can be described thus: qHTS assay to identify small molecule antagonists of the thyroid receptor (TR) signaling pathway (AID 743065). Note: nearly all actives have a fitted effect of over 55% in size. Note: potency is the fitted concentration of half-maximal effect. The procedure, abridged:
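GH3.TRE-Luc rat pituitary cells carrying two TR response elements driving luciferase were plated for 4 h, given compound plus 1 nM T3 (final), and incubated 23.5 h at 37 C. ONE-Glo luminescence measured reporter inhibition; CellTiter-Fluor fluorescence tracked cytotoxicity.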

The test system of assay [8] is thyroid hormone receptor (rat, GH3 cells). Put plainly: qHTS assay to identify small molecule agonists of the thyroid receptor (TR) signaling pathway (AID 743066; calls by dose curve).
The target of assay [9] is Estrogen receptor (Homo sapiens) (UniProt P03372). Briefly: qHTS assay to identify small molecule antagonists of the estrogen receptor alpha (ER-alpha) signaling pathway (AID 743069; active = well fitted curve in the direction sought with a large enough effect in the signal ratio in the repeat runs, not every such curve was filed as active; the % refers to the signal ratio; note: potency is the fitted concentration of half-maximal effect). The procedure, abridged:
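A 17beta-estradiol challenge was applied right after compound transfer to ER-alpha-UAS-bla HEK293 cells previously kept in charcoal-stripped serum. Plates stood 18 hr at 37C and 5% CO2; fluorescence was read following 2 hr FRET substrate loading at room temperature.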

Assay [10] is described as follows: qHTS assay to identify small molecule antagonists of the estrogen receptor alpha (ER-alpha) signaling pathway - cell viability counter screen (AID 743074; calls by dose curve;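 note: HEK293 cells carrying ER-alpha-UAS-bla reporter stimulated with 17beta-estradiol; nearly all actives have a fitted effect of over 45% in size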).
In assay [11] the target is Estrogen receptor (Homo sapiens) (UniProt P03372). Put plainly: qHTS assay to identify small molecule agonists of the estrogen receptor alpha (ER-alpha) signaling pathway (AID 743075; calls by dose curve;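 note: HEK293 GripTite cells with ER-alpha and UAS-driven beta-lactamase reporter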).
Sequence of Estrogen receptor (Homo sapiens) (P03372 whole entry, looked up): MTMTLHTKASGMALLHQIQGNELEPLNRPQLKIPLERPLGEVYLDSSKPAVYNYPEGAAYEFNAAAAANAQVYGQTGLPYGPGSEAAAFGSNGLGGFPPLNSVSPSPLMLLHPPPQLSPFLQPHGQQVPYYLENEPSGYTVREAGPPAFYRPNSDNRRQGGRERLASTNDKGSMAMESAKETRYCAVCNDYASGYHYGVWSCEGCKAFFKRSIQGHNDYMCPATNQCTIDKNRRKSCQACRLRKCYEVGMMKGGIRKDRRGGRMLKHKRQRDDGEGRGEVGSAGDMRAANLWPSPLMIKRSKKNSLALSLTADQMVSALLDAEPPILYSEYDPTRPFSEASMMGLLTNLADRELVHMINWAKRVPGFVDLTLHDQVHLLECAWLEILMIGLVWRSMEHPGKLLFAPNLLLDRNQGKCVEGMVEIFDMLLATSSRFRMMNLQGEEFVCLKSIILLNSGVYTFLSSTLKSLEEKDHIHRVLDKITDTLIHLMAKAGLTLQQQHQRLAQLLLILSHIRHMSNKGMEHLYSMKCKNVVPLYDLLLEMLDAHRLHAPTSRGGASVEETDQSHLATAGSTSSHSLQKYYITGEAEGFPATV
The target is the same in assay [12]. Put plainly: qHTS assay to identify small molecule agonists of the estrogen receptor alpha (ER-alpha) signaling pathway using the BG1 cell line (AID 743079). Note: nearly all actives have a fitted effect of over 20% in size.
A short description of assay [13]: qHTS assay to identify small molecule antagonists of the estrogen receptor alpha (ER-alpha) signaling pathway using the BG1 cell line (AID 743080; calls by dose curve;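 note: BG1 cells stimulated with 17beta-estradiol alongside compound; series mostly up to about 70 µM; nearly all actives have a fitted effect of over 25% in size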). In a few lines: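 BG1-Luc-4E2 cells (endogenous full-length ER-alpha, 4xERE luciferase) hormone-starved 5 days in charcoal-stripped FBS, plated 4,000/well for 24 h, then compound plus 17beta-estradiol for 21.5 h at 37 C; ONE-Glo luminescence read.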

A short description of assay [14]: qHTS assay to identify small molecule antagonists of the estrogen receptor alpha (ER-alpha) signaling pathway using the BG1 cell line - cell viability counter screen (AID 743081).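 Note: compound given together with 17beta-estradiol as the ER stimulus; series mostly up to about 70 µM; nearly all actives have a fitted effect of over 45% in size.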
A further assay deals with Aromatase (Homo sapiens) (UniProt P11511). Put plainly: qHTS assay to identify aromatase inhibitors (AID 743083). Note: nearly all actives have a fitted effect of over 55% in size. Note: potency is the fitted concentration of half-maximal effect.
Sequence of Aromatase (Homo sapiens) (P11511 whole entry, looked up): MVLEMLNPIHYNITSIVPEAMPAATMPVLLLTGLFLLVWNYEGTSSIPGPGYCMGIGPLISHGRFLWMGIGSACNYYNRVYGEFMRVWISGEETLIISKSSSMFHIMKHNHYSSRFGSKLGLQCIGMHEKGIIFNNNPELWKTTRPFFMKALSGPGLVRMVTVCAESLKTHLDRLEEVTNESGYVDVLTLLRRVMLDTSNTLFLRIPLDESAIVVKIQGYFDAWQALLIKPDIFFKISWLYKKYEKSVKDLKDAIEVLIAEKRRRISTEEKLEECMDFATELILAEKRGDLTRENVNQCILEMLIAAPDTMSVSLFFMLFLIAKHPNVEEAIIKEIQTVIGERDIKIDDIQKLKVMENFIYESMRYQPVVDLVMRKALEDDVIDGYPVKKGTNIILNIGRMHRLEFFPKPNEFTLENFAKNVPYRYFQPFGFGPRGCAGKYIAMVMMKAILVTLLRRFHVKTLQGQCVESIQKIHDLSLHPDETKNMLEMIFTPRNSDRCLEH
Assay [15] can be described thus: qHTS assay for identifying genotoxic compounds that show differential cytotoxicity against isogenic chicken DT40 cell lines with known DNA damage response pathways - Rad54/Ku70 mutant cell line (AID 743015). Note: nearly all actives have a fitted effect of over 60% in size. Note: potency is the fitted concentration of half-maximal effect.
Assay [16] addresses Androgen receptor (Homo sapiens) (UniProt P10275). Put plainly: qHTS assay to identify small molecule agonists of the androgen receptor (AR) signaling pathway using the MDA cell line (AID 743040; note: nearly all actives have a fitted effect of over 20% in size). In a few lines:
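Cell-based luciferase reporter: MDA-kb2, MMTV promoter (AR + GR response elements). 16 h compound exposure at 37C; ONE-Glo, 30 min RT, luminescence.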

For assay [17] the target is unchanged. Briefly: qHTS assay to identify small molecule antagonists of the androgen receptor (AR) signaling pathway using the MDA cell line (AID 743042; note: nearly all actives have a fitted effect of over 55% in size). The procedure, abridged: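 MDA-kb2 cells (human breast carcinoma, stably carrying an MMTV-luciferase reporter responsive to AR and GR) were plated at 3,000 cells/well and preincubated 5 hr at 37C, then given compound plus R1881 agonist for 16 h. ONE-Glo luminescence was read.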

Values joined by “and” are separate entries in the source; they are usually repeats but may differ in a detail not shown here. Equal values may be shown once. Inconclusive results are not listed. More than one record can exist for a structure, and the calls need not agree. Active and inactive are the calls of the source. Unless noted, calls come from the whole dose curve; as a rule, active = well fitted curve in the direction sought with a large enough effect in the repeat runs; inconclusive = weak or mixed curves; inactive = no such curve, though single readings can be large; an effect the other way counts as inactive or inconclusive.

Sequence of Androgen receptor (Homo sapiens) (P10275 whole entry, looked up): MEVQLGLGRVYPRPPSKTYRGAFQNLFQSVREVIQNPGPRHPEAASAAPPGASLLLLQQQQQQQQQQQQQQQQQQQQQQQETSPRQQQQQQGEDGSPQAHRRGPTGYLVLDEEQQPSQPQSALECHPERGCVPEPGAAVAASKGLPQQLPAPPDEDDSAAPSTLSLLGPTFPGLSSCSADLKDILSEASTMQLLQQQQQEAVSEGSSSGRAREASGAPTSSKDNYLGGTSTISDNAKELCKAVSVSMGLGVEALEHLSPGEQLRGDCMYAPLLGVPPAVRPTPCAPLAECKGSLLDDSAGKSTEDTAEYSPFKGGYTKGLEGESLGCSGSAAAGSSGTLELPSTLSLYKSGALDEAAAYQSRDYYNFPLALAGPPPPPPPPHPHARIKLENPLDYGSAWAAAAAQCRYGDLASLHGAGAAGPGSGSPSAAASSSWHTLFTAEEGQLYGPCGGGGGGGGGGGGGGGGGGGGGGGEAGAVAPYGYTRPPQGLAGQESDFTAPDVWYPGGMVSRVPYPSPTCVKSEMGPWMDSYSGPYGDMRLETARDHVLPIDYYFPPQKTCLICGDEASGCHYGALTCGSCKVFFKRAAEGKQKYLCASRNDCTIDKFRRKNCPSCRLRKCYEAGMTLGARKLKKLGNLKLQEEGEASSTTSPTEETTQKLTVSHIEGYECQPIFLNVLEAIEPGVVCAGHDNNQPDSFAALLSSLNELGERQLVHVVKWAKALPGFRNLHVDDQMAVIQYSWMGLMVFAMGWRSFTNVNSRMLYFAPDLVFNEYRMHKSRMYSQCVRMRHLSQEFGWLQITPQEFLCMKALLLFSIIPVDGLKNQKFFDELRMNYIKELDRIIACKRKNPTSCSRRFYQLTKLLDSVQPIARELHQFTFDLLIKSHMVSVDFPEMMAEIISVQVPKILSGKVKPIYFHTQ

For the compound `C[C@H]1CNCCc2ccc(Cl)cc21`, the Potency entry in assay [1], in assay [4], in assay [5], in [6], in assay [7] and in assay [8] was “inactive” each time. Further, the Potency result in [9], in [10], in assay [11], in assay [12], in assay [13] and in assay [14] was “inactive” throughout. Further, the Potency result with Aromatase (Homo sapiens) was “inactive”. Further, the Potency in [2] was 26.6 µM (active); in assay [3], 13.3 µM (active).
`CN1C[C@H](CNC(=O)OCc2ccccc2)C[C@@H]2c3cccc4c3c(cn4C)C[C@H]21`: the Potency entry in assay [1], in [10], in [11] and in assay [13] was “inactive” throughout. Further, the Potency in assay [2] was 5.96 µM (active); in assay [3] it was 8.41 µM (active); in assay [15] it was 8.41 µM (active); in [6], 9.44 µM (active).
Regarding `O=C(OC1CCCCC1)c1ccccc1C(=O)OC1CCCCC1`, the Potency entry in [1], in [5], in [8], in [10], in assay [11] and in assay [12] was “inactive” in each case. In addition, the Potency result in assay [14] is “inactive”. Besides, the Potency in assay [2] was 28.8 µM (active); in assay [3], 22.9 µM (active); in assay [15] it was 25.7 µM (active).
`O=C(O)COc1ccc(Cl)cc1`: the Potency result in assay [1], in assay [2], in [3], in assay [15], in [5] and in [6] was “inactive” each time. For the same compound, the Potency result in assay [8], in [9], in assay [10], in assay [11], in [12] and in [13] was “inactive” in each case. Besides, the Potency result (in assay [14]; with Aromatase (Homo sapiens)) was “inactive” each time.
Consider `NNC(=O)c1cccnc1`, for which the Potency result in assay [1], in assay [2], in assay [15], in assay [4], in [5] and in assay [6] was “inactive” each time. Further, the Potency result in assay [7], in [8], in [9], in assay [10], in [11] and in assay [13] was “inactive” throughout. The Potency entry (in [14]; with Aromatase (Homo sapiens)) was “inactive” throughout.
Take `O=C(NCc1cccnc1)Nc1ccc([N+](=O)[O-])cc1`: the Potency result in [1], in assay [2], in assay [3], in assay [4], in assay [5] and in assay [8] was “inactive” each time. The Potency result in [9], in assay [10], in assay [11], in assay [12], in [13] and in [14] was “inactive” throughout. For the same compound, the Potency result with Aromatase (Homo sapiens) is “inactive”. Moreover, the Potency in [7] was 68.6 µM (active).
In the case of `CNP(=O)(OC)Oc1ccc(C(C)(C)C)cc1Cl` (stereo not drawn), the Potency result in assay [1], in assay [5], in [6], in assay [8], in assay [10] and in [11] was “inactive” in each case. The Potency result (in assay [12]; in assay [13]; in assay [14]; with Aromatase (Homo sapiens)) was “inactive” in each case. Also, the Potency in [2] was 13.7 µM (active); in [3], 19.3 µM (active); in assay [15], 21.7 µM (active).
Take `O=C=Nc1ccc(Cl)cc1`: the Potency entry in assay [1], in assay [5], in assay [7], in assay [8], in assay [10] and in assay [11] was “inactive” throughout. The Potency entry (in [14]; with Aromatase (Homo sapiens)) was “inactive” throughout. The Potency in assay [2] is 27.3 µM (active); in [3], 54.5 µM (active); in assay [15] it was 27.3 µM (active); in assay [9], 3.47 µM [inhibitor] (active).
`CCCCOC(=O)c1ccccc1C(=O)OCc1ccccc1`: the Potency entry (in [1]; in assay [3]; in [8]; in assay [10]; in [14]; with Aromatase (Homo sapiens)) was “inactive” each time. For the same compound, the Potency result was “inactive and 48.6 µM (active)” in [2]; 51.4 µM (active) in [15].
For `COP(=S)(Oc1cc(Cl)c(Br)cc1Cl)c1ccccc1` (stereo not drawn), the Potency result in assay [1], in [2], in assay [3], in assay [4], in assay [16] and in assay [5] was “inactive” throughout. The Potency result in assay [17], in [8], in assay [9], in [10], in assay [11] and in assay [12] was “inactive” throughout. Further, the Potency entry in assay [13] and in [14] was “inactive” throughout.
Consider `CCOC(=O)[C@]1(c2ccccc2)Oc2ccccc2[C@@H]1N`, for which the Potency result in [1] is “inactive”. Besides, the Potency in assay [2] is 48.6 µM (active); in assay [3], 4.86 µM (active); in assay [15] it was 24.3 µM (active); with Aromatase (Homo sapiens) it was 27.3 µM (active).
Take `Clc1cccc(SC2CCNCC2)n1`: the Potency entry in assay [1], in assay [2], in [3], in [4], in assay [8] and in assay [10] was “inactive” throughout. Moreover, the Potency entry (in [11]; in assay [12]; in assay [13]; in assay [14]; in the assay with Aromatase (Homo sapiens)) was “inactive” each time.

Values taken from PubChem BioAssay (Tox21).
